Measured values: PubChem BioAssay (NCI)
About 83,000 compounds went through this panel and 20% of them were active in at least one assay; those are over-represented in the sample as a whole.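 For each line, cells grew in 96-well plates with the test compound present at a single concentration for 48 hours.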 Unmarked numbers belong to inactive results. Activity calls are given as the source filed them. How the source made its calls: active means growth percent below 10; inactive means the rest.

These compounds were tested on HL-60(TB) leukemia (assay: NCI-60 one-dose screen, 48 h (100 = growth as untreated, 0 = no growth, -100 = all killed)). Conditions: 10 µM unless noted.

**Q.** For `COc1cc(/C=C2\C(=O)N(CCCCn3c4ccccc4c(=O)c4ccccc43)c3ccccc32)cc(OC)c1O`, which growth is on record?
**A.** 53.5%

**Q.** How did the growth turn out when `Oc1cccc(CCc2ccc(Oc3cc(CCc4cccc(O)c4)cc(O)c3O)cc2)c1` was run?
**A.** 15.3%

**Q.** Which growth does the source give for `Cc1cccc2c1S/C(=C/c1ccc([N+](=O)[O-])cc1)C2=O` here?
**A.** 101%

**Q.** Which growth does the source give for `Nc1ccc(N(O)/C=C2\C=CC=CC2=O)cc1N` here?
**A.** 73.2%

**Q.** `COc1cc2c(cc1O)CCc1cc(O)cc(OC)c1-2` was tested. Which growth did it give?
**A.** 76.4%

**Q.** `c1ccc(Nc2nc(-c3ccccn3)cs2)nc1` was tested. Which growth did it give?
**A.** 1.61% (active)

**Q.** For `O=S(=O)(Cc1ccc(Cl)cc1Cl)c1ccc(Cl)cc1`, which growth is on record?
**A.** 10.5%

**Q.** With `COc1cccc2c(N=NC(=O)c3ccc(S(N)(=O)=O)cc3)c(O)[nH]c12` as the compound, how does the growth read?
**A.** 98.4%

**Q.** With `COc1cc(/C=C/c2cc(/C=C/c3ccc(O)c(OC)c3)n(-c3ccccc3)c(=O)n2)ccc1O` as the compound, how does the growth read?
**A.** 70.9%

**Q.** For `O=C(Nc1ccc(Nc2ccncc2)cc1)c1ccc([N+](=O)[O-])cc1`, which growth is on record?
**A.** -75.2% (active)

**Q.** How did the growth turn out when `O=C(NNC(=O)c1ccc([N+](=O)[O-])cc1)c1ccc([N+](=O)[O-])cc1` was run?
**A.** 88.3%

**Q.** Which growth does the source give for `C=C1N(C)c2ccc(Cl)cc2C1(C)C` here?
**A.** 6.42% (active)

**Q.** For `C=C(C)[C@H]1CC/C(C)=C/CC[C@]2(C)O[C@H]2CC/C(COC(C)=O)=C\C1=O`, which growth is on record?
**A.** 117%

**Q.** `Oc1c(CN2CCN(c3ccccc3F)CC2)cc(Br)c2cccnc12` was tested. Which growth did it give?
**A.** -34.4% (active)

**Q.** For `O=C1c2cc3c(cc2-c2c1c1ccc(F)cc1c(=O)n2C[C@H](O)[C@H](O)[C@H](O)CO)OCO3`, which growth is on record?
**A.** -14.8% (active)

**Q.** For `CC(C)N1CCN(c2ccncc2S(=O)(=O)N2CCN(C)CC2)CC1`, which growth is on record?
**A.** 95.7%

**Q.** How did the growth turn out when `COc1ccc(-c2cc(/C=C3\C(=O)Nc4cc(Cl)ccc43)[nH]n2)cc1` was run?
**A.** -11.7% (active)

**Q.** With `O=C(Nc1ccccc1OC(=O)c1ccccc1)c1ccccc1` as the compound, how does the growth read?
**A.** 0.315% (active)

**Q.** `O=S(=O)(O)c1ccc(N=Nc2ccc(N=Nc3cccc4ccccc34)c(S(=O)(=O)O)c2)cc1` was tested. Which growth did it give?
**A.** 105%

**Q.** For `O=c1c2cc(Br)cc(Br)c2nc(-c2ccc(Cl)cc2)n1/N=C/c1cccc(F)c1`, which growth is on record?
**A.** 71%

**Q.** Which growth does the source give for `COc1ccc(-c2nc(C#N)c(NCC(c3ccc(Cl)cc3)N3CCCCC3)o2)cc1` (stereo not given) here?
**A.** 74.3%

**Q.** Which growth does the source give for `COc1ccc(N2CCN(C(=O)c3sc4nc(C)c(Br)c(C)c4c3N)CC2)cc1` here?
**A.** 95.7%

**Q.** With `COc1ccc2oc(=O)cc(Cn3cc(Cn4cnc5c4c(=O)n(C)c(=O)n5C)nn3)c2c1` as the compound, how does the growth read?
**A.** 107%

**Q.** Which growth does the source give for `Cc1ccc(/C=C/C(=O)Nc2ncc(Cc3ccc(F)cc3)s2)o1` here?
**A.** 2.75% (active)

**Q.** How did the growth turn out when `C#Cc1cccc(NC(=O)c2ccccc2NC(=O)C=C)c1` was run?
**A.** 97.7% [8.25 µM]

**Q.** `COc1ccc(-n2cnc3cc(C(=O)N4CCCCC4)ccc32)cc1` was tested. Which growth did it give?
**A.** 105%

**Q.** How did the growth turn out when `CC[N+](CC)=c1sc2c(s1)C(c1ccc(Cl)cc1)Oc1ccc(Cl)cc1-2` (stereo not given) was run?
**A.** -34.3% (active)

**Q.** For `CC[C@H](C)[C@@H]1NC(=O)[C@H](Cc2ccc(O)cc2)N(C)C(=O)[C@H](Cc2ccccc2)NC(=O)CN(C)C(=O)[C@@H]2CCCN2C(=O)[C@@H](Cc2ccccc2)N(C)C(=O)[C@H](CC(C)C)NC1=O`, which growth is on record?
**A.** -24% (active)

**Q.** `CCCCCC(=O)Oc1ccc(/C(=C(\C)c2ccccc2)c2ccc(OCCN(CC)CC)cc2)cc1` was tested. Which growth did it give?
**A.** 33.9%

**Q.** Which growth does the source give for `c1ccc2c(c1)ncn2-c1nc2ccccc2n2c1nc1ccccc12` here?
**A.** 102%

**Q.** For `C=C(CNCCc1ccc(O)cc1)[C@@H]1CC[C@]2(CO)CC[C@]3(C)[C@H](CC[C@@H]4[C@@]5(C)CCC(NCCc6ccc(O)cc6)C(C)(C)[C@@H]5CC[C@]43C)[C@@H]12` (stereo not given in full), which growth is on record?
**A.** -65.2% (active)

**Q.** For `CCCCC1CCc2cccc3c(SCC(=O)N(C)c4ccc(Cl)cc4)cc[n+]1c23` (stereo not given), which growth is on record?
**A.** 91.4%

**Q.** Which growth does the source give for `CCOC(=O)c1c(NC(=O)c2ccc(OC)cc2)sc2c(CN(C)C)c(O)ccc12` here?
**A.** 1.3% (active)

**Q.** With `CCN(CC)CCC(=O)Nc1cccc2c1C(=O)c1c(c(O)c3ccccc3c1O)C2=O` as the compound, how does the growth read?
**A.** 27.8%

**Q.** How did the growth turn out when `CN(C)CCCN(Cc1ccccc1O)C(=S)Nc1ccc(Cl)cc1` was run?
**A.** 103%

**Q.** For `O=Cc1c(OCc2cnnn2CC(=O)Nc2ccc(Br)cc2)ccc2ccccc12`, which growth is on record?
**A.** 105%

**Q.** For `O=C1c2cccc3c(-c4ccc5c(c4)ncn5C4CCCCC4)ccc(c23)C(=O)N1c1nc2ccccc2s1`, which growth is on record?
**A.** 76%

**Q.** How did the growth turn out when `C=CCn1c(SCC(=O)Nc2ccc(C(=O)/C=C/c3ccc(Cl)cc3)cc2)nnc1-c1ccc(Br)cc1` was run?
**A.** 76.2%

**Q.** Which growth does the source give for `O=C1/C(=C\c2cn(CC(O)CN3CCCCC3)c3ccccc23)c2ccccc2N1c1c(Cl)cccc1Cl` (stereo not given) here?
**A.** -36.5% (active)

**Q.** With `COC(=O)c1nc(=S)[nH]c(C(=O)OC)c1C(=O)c1ccc2ccccc2c1` as the compound, how does the growth read?
**A.** 122%
